Values joined by “and” are separate entries in the source; they are usually repeats but may differ in a detail not shown here. Equal values may be shown once. The campaign covered roughly 5,500 compounds. About 2,000 (36%) were called active. About 18% were inconclusive and are not listed. Cut-off read from the data, not from the text of the source: active = normalized growth mostly below about 0.91 (no sharp cut-off); inconclusive = no clear call, values can overlap the other calls; inactive = mostly above about 0.92. The list shows a part of the results.
Assay: chemical genetic growth profiling, strain panel (AID 1159580);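 note: tested at 20 µM; growth read once vehicle control cultures reached saturation at 30 °C; 1 = growth at the plate median or of vehicle wells; lower values mean less growth of the strain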
Conditions: S. cerevisiae deletion strains, growth OD

Measured: normalized growth

Cn1c(=O)c2c(ncn2CC(O)CO)n(C)c1=O (configuration not stated)
inactive: locus YAL013W, strain DEP1, active compounds read low 1.01 | locus YAL021C, strain ccr4, active compounds read low 0.97 | locus YAL026C, strain drs2, active compounds read low 0.967 | locus YAL030W, strain snc1, active compounds read low 0.989 | locus YBL061C, strain skt5, active compounds read low 0.992 | locus YBR009C, strain hhf1, active compounds read low 0.982 | locus YBR021W, strain FUR4, active compounds read low 1.03 | locus YBR023C, strain chs3, active compounds read low 1 | locus YBR171W, strain sec66, active compounds read low 0.978 | locus YBR229C, strain ROT2, active compounds read low 1.01 | locus YBR231C, strain swc5, active compounds read low 1 | locus YBR279W, strain paf1, active compounds read low 0.972 | locus YCL011C, strain gbp2, active compounds read low 0.99 | locus YCL016C, strain dcc1, active compounds read low 1.01 | locus YCL029C, strain bik1, active compounds read low 0.96 | locus YCL061C, strain MRC1, active compounds read low 1 | locus YCL069W, strain vba3, active compounds read low 0.953 | locus YCR088W, strain abp1, active compounds read low 0.989 | locus YDL005C, strain med2, active compounds read low 0.972 | locus YDL035C, strain GPR1, active compounds read low 1.05 | locus YDL040C, strain nat1, active compounds read low 0.986 | locus YDL074C, strain BRE1, active compounds read low 1.02 | locus YDL101C, strain DUN1, active compounds read low 0.995 | locus YDL185W, strain tfp1, active compounds read low 0.954 | locus YDL192W, strain arf1, active compounds read low 0.972 | locus YDR001C, strain nth1, active compounds read low 0.97 | locus YDR069C, strain doa4, active compounds read low 0.958 | locus YDR101C, strain arx1, active compounds read low 1.01 | locus YDR137W, strain rgp1, active compounds read low 0.986 | locus YDR159W, strain sac3, active compounds read low 0.942 | locus YDR162C, strain NBP2, active compounds read low 1.02 | locus YDR195W, strain ref2 0.951 | locus YDR297W, strain sur2, active compounds read low 0.991 | locus YDR318W, strain mcm21, active compounds read low 0.977 | locus YDR334W, strain swr1, active compounds read low 0.973 | locus YDR335W, strain msn5, active compounds read low 0.981 | locus YDR388W, active compounds read low 0.988 | locus YDR392W, strain spt3, active compounds read low 0.939 | locus YDR502C, strain sam2, active compounds read low 0.984 | locus YEL003W, strain gim4, active compounds read low 0.981 | locus YEL037C, strain rad23, active compounds read low 0.972 | locus YEL061C, strain CIN8 (second series), active compounds read low 0.97 | locus YEL061C, strain CIN8, active compounds read low 0.997 | locus YER015W, strain faa2, active compounds read low 0.993 | locus YER016W, strain bim1, active compounds read low 0.951 | locus YER110C, active compounds read low 0.943 | locus YER111C, strain swi4, active compounds read low 0.988 | locus YER155C, strain BEM2 (second series), active compounds read low 0.953 | locus YER155C, strain BEM2, active compounds read low 1 | locus YER167W, strain BCK2, active compounds read low 0.996 | locus YFR010W, strain ubp6, active compounds read low 0.967 | locus YGL078C, strain dbp3, active compounds read low 0.978 | locus YGL086W, strain mad1, active compounds read low 1.01 | locus YGL167C, strain pmr1, active compounds read low 0.989 | locus YGL173C, strain kem1, active compounds read low 0.97 | locus YGL227W, strain vid30, active compounds read low 0.987 | locus YGL240W, strain doc1, active compounds read low 0.973 | locus YGL248W, strain PDE1, active compounds read low 0.995 | locus YGL253W, strain hxk2, active compounds read low 0.972 | locus YGR078C, strain PAC10, active compounds read low 1.01 | locus YGR135W, strain pre9, active compounds read low 0.954 | locus YGR252W, strain gcn5, active compounds read low 0.987 | locus YHR013C, strain ard1, active compounds read low 0.975 | locus YHR027C, strain rpn1, active compounds read low 0.981 | locus YHR030C, strain SLT2, active compounds read low 1 and 1.02 | locus YHR079C, strain IRE1 (second series), active compounds read low 0.968 | locus YHR079C, strain IRE1, active compounds read low 1.08 | locus YHR094C, strain hxt1, active compounds read low 0.984 | locus YHR129C, strain ARP1, active compounds read low 1.01 | locus YHR142W, strain chs7, active compounds read low 0.992 | locus YHR200W, strain rpn10, active compounds read low 0.97 | locus YIL066C, strain RNR3, active compounds read low 1.01 | locus YIL073C, strain SPO22, active compounds read low 0.908 | locus YIL125W, strain kgd1, active compounds read low 0.992 | locus YIR030C, strain dcg1, active compounds read low 0.949 | locus YJL092W, strain hpr5, active compounds read low 0.998 | locus YJL095W, strain BCK1 (second series), active compounds read low 0.989 | locus YJL095W, strain BCK1, active compounds read low 0.982 and 1.02 | locus YJL115W, strain asf1, active compounds read low 0.979 | locus YJL129C, strain trk1, active compounds read low 0.994 | locus YJL134W, strain LCB3, active compounds read low 1 | locus YJL154C, strain vps35, active compounds read low 0.972 | locus YJL164C, strain tpk1, active compounds read low 0.998 | locus YJL166W, strain qcr8, active compounds read low 1.04 | locus YJL168C, strain set2, active compounds read low 0.98 | locus YJL187C, strain SWE1 (second series), active compounds read low 0.988 | locus YJL187C, strain SWE1, active compounds read low 0.981 | locus YJR043C, strain POL32, active compounds read low 1.06 | locus YJR066W, strain TOR1, active compounds read low 0.952 | locus YKL009W, strain mrt4, active compounds read low 0.979 | locus YKL068W, active compounds read low 0.982 | locus YKL085W, strain MDH1 (second series), active compounds read low 1.01 | locus YKL085W, strain MDH1, active compounds read low 1.01 | locus YKL160W, strain elf1, active compounds read low 1.06 | locus YKR001C, strain vps1, active compounds read low 0.975 | locus YKR026C, strain gcn3, active compounds read low 0.974 | locus YKR091W, strain srl3, active compounds read low 0.994 | locus YLL001W, strain dnm1, active compounds read low 1.03 | locus YLL026W, active compounds read low 0.987 | locus YLL041C, strain sdh2, active compounds read low 0.979 | locus YLR027C, strain aat2, active compounds read low 0.973 | locus YLR039C, strain RIC1, active compounds read low 1.01 | locus YLR058C, strain SHM2, active compounds read low 0.996 | locus YLR102C, strain apc9, active compounds read low 0.975 | locus YLR113W, strain HOG1, active compounds read low 1.06 | locus YLR221C, strain rsa3, active compounds read low 1.03 | locus YLR258W, strain gsy2, active compounds read low 0.985 | locus YLR262C, strain YPT6 (second series), active compounds read low 0.991 | locus YLR262C, strain YPT6, active compounds read low 0.939 | locus YLR268W, strain sec22, active compounds read low 0.966 | locus YLR320W, strain mms22, active compounds read low 1.04 | locus YLR330W, strain CHS5, active compounds read low 0.999 | locus YLR342W, strain FKS1 (second series), active compounds read low 1.08 | locus YLR342W, strain FKS1, active compounds read low 0.983 | locus YLR357W, strain rsc2, active compounds read low 0.989 | locus YLR370C, strain arc18, active compounds read low 0.981 | locus YLR371W, strain rom2, active compounds read low 0.963 | locus YLR384C, strain iki3, active compounds read low 0.98 | locus YLR418C, strain cdc73, active compounds read low 0.996 | locus YML016C, strain PPZ1, active compounds read low 1.01 | locus YML032C, strain rad52, active compounds read low 0.988 | locus YML120C, strain ndi1, active compounds read low 1.01 | locus YML124C, strain tub3, active compounds read low 0.988 | locus YMR058W, strain fet3, active compounds read low 0.981 | locus YMR078C, strain ctf18, active compounds read low 0.966 | locus YMR125W, strain sto1, active compounds read low 0.979 | locus YMR129W, active compounds read low 0.966 | locus YMR205C, strain PFK2, active compounds read low 1.04 | locus YMR223W, strain ubp8, active compounds read low 0.973 | locus YMR231W, strain pep5, active compounds read low 0.97 | locus YMR307W, strain GAS1, active compounds read low 1.05 | locus YNL067W, strain RPL9B, active compounds read low 0.97 | locus YNL071W, strain lat1, active compounds read low 0.975 | locus YNL128W, strain TEP1, active compounds read low 0.969 | locus YNL153C, strain GIM3, active compounds read low 1 | locus YNL183C, strain NPR1, active compounds read low 0.987 | locus YNL209W, strain ssb2, active compounds read low 0.995 | locus YNL233W, strain BNI4, active compounds read low 1.01 | locus YNL248C, strain rpa49, active compounds read low 0.978 | locus YNL250W, strain rad50, active compounds read low 0.974 | locus YNL271C, strain bni1, active compounds read low 0.973 | locus YNL298W, strain CLA4, active compounds read low 0.969 | locus YNL307C, strain MCK1, active compounds read low 0.983 | locus YNL322C, strain KRE1 (second series), active compounds read low 0.983 | locus YNL322C, strain KRE1, active compounds read low 0.998 | locus YNR049C, strain mso1, active compounds read low 0.988 | locus YNR052C, strain pop2, active compounds read low 0.969 | locus YOL006C, strain TOP1, active compounds read low 0.966 | locus YOL012C, strain htz1 0.82 | locus YOL147C, strain pex11, active compounds read low 0.974 | locus YOR001W, strain rrp6, active compounds read low 0.93 | locus YOR061W, strain CKA2, active compounds read low 1 | locus YOR069W, strain VPS5, active compounds read low 1.01 | locus YOR070C, strain gyp1, active compounds read low 0.989 | locus YOR080W, strain dia2, active compounds read low 0.984 | locus YOR083W, strain WHI5, active compounds read low 1.07 | locus YOR106W, strain vam3, active compounds read low 1.02 | locus YOR136W, strain idh2, active compounds read low 0.976 | locus YOR144C, strain elg1, active compounds read low 0.98 | locus YOR184W, strain ser1, active compounds read low 0.957 | locus YOR231W, strain MKK1, active compounds read low 1.03 | locus YOR265W, strain rbl2, active compounds read low 0.986 | locus YOR270C, strain vph1, active compounds read low 0.982 | locus YOR290C, strain snf2, active compounds read low 0.954 | locus YOR316C, strain cot1, active compounds read low 0.959 | locus YPL051W, strain arl3, active compounds read low 0.991 | locus YPL055C, strain LGE1, active compounds read low 1.01 | locus YPL078C, strain atp4, active compounds read low 1.03 | locus YPL106C, strain sse1, active compounds read low 1 | locus YPL240C, strain hsp82, active compounds read low 0.97 | locus YPL241C, strain CIN2, active compounds read low 1 | locus YPL256C, strain CLN2, active compounds read low 1.02 | locus YPR119W, strain clb2, active compounds read low 0.967 | locus YPR141C, strain kar3, active compounds read low 0.95 | locus YPR163C, strain tif3, active compounds read low 0.98 | locus YPR167C, strain met16, active compounds read low 0.968 | strain wtn01, active compounds read low 0.997

Source: PubChem BioAssay AID1159580 (chemical genetic matrix, 2015)
